Data published in PubChem BioAssay AID1159580 (chemical genetic matrix, 2015).
Several values for one entry are separate records, joined by “and”; a condition that tells them apart may be missing. Equal values may be shown once. The campaign covered roughly 5,500 compounds. About 2,000 (36%) were called active. Not shown: some 18% with an inconclusive outcome. Rule as the data show it: active = normalized growth mostly below about 0.91 (no sharp cut-off); inconclusive = no clear call, values can overlap the other calls; inactive = mostly above about 0.92. This is one part of the list.

Assay: chemical genetic growth profiling, strain panel (AID 1159580);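 also: tested at 20 µM; growth read once vehicle control cultures reached saturation at 30 °C; 1 = growth at the plate median or of vehicle wells; lower values mean less growth of the strain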
Settings: S. cerevisiae deletion strains, growth OD

Measured: normalized growth

CC(=O)N[C@@H](Cc1c[nH]c2ccccc12)C(N)=O
inactive: locus YAL013W, strain DEP1, active compounds read low 1.09 | locus YAL021C, strain ccr4, active compounds read low 1 | locus YAL026C, strain drs2, active compounds read low 1 | locus YAL030W, strain snc1, active compounds read low 1.02 | locus YBL061C, strain skt5, active compounds read low 1.02 | locus YBR009C, strain hhf1, active compounds read low 1.01 | locus YBR021W, strain FUR4, active compounds read low 1.02 | locus YBR023C, strain chs3, active compounds read low 1.02 | locus YBR171W, strain sec66, active compounds read low 1.01 | locus YBR229C, strain ROT2, active compounds read low 0.965 | locus YBR231C, strain swc5, active compounds read low 1.02 | locus YBR279W, strain paf1, active compounds read low 1.01 | locus YCL011C, strain gbp2, active compounds read low 1.02 | locus YCL016C, strain dcc1, active compounds read low 1.01 | locus YCL029C, strain bik1, active compounds read low 0.999 | locus YCL061C, strain MRC1, active compounds read low 1.02 | locus YCL069W, strain vba3, active compounds read low 1.02 | locus YCR088W, strain abp1, active compounds read low 1.03 | locus YDL005C, strain med2, active compounds read low 1.04 | locus YDL035C, strain GPR1, active compounds read low 0.985 | locus YDL040C, strain nat1, active compounds read low 1.02 | locus YDL074C, strain BRE1, active compounds read low 0.948 | locus YDL101C, strain DUN1, active compounds read low 0.977 | locus YDL134C, strain PPH21, active compounds read low 0.985 | locus YDL185W, strain tfp1, active compounds read low 0.972 | locus YDL192W, strain arf1, active compounds read low 0.99 | locus YDR001C, strain nth1, active compounds read low 1.01 | locus YDR069C, strain doa4, active compounds read low 1.03 | locus YDR101C, strain arx1, active compounds read low 0.997 | locus YDR137W, strain rgp1, active compounds read low 1.01 | locus YDR150W, strain NUM1, active compounds read low 0.972 | locus YDR159W, strain sac3, active compounds read low 1.03 | locus YDR162C, strain NBP2, active compounds read low 0.945 | locus YDR195W, strain ref2 1.05 | locus YDR297W, strain sur2, active compounds read low 1.03 | locus YDR318W, strain mcm21, active compounds read low 1 | locus YDR334W, strain swr1, active compounds read low 1.01 | locus YDR335W, strain msn5, active compounds read low 1 | locus YDR388W, active compounds read low 1 | locus YDR392W, strain spt3, active compounds read low 0.953 | locus YDR502C, strain sam2, active compounds read low 0.996 | locus YEL003W, strain gim4, active compounds read low 1.01 | locus YEL037C, strain rad23, active compounds read low 1.02 | locus YEL061C, strain CIN8 (second series), active compounds read low 1.02 | locus YEL061C, strain CIN8, active compounds read low 0.99 | locus YER015W, strain faa2, active compounds read low 1.02 | locus YER016W, strain bim1, active compounds read low 1.01 | locus YER110C, active compounds read low 1 | locus YER111C, strain swi4, active compounds read low 1.01 | locus YER155C, strain BEM2 (second series), active compounds read low 1.06 | locus YER155C, strain BEM2, active compounds read low 1.01 | locus YER167W, strain BCK2, active compounds read low 1.01 | locus YFR010W, strain ubp6, active compounds read low 1.02 | locus YGL078C, strain dbp3, active compounds read low 0.994 | locus YGL086W, strain mad1, active compounds read low 1 | locus YGL167C, strain pmr1, active compounds read low 1.01 | locus YGL173C, strain kem1, active compounds read low 1.02 | locus YGL227W, strain vid30, active compounds read low 1.03 | locus YGL240W, strain doc1, active compounds read low 1.05 | locus YGL248W, strain PDE1, active compounds read low 0.986 | locus YGL253W, strain hxk2, active compounds read low 1.01 | locus YGR078C, strain PAC10, active compounds read low 0.97 | locus YGR135W, strain pre9, active compounds read low 0.983 | locus YGR229C, strain SMI1, active compounds read low 0.973 | locus YGR252W, strain gcn5, active compounds read low 1.02 | locus YHR013C, strain ard1, active compounds read low 1.03 | locus YHR027C, strain rpn1, active compounds read low 1.01 | locus YHR030C, strain SLT2, active compounds read low 1 | locus YHR079C, strain IRE1 (second series), active compounds read low 1.01 | locus YHR079C, strain IRE1, active compounds read low 0.99 | locus YHR094C, strain hxt1, active compounds read low 0.995 | locus YHR129C, strain ARP1, active compounds read low 0.994 | locus YHR142W, strain chs7, active compounds read low 1 | locus YHR200W, strain rpn10, active compounds read low 1.01 | locus YIL066C, strain RNR3, active compounds read low 0.973 | locus YIL073C, strain SPO22, active compounds read low 1.06 | locus YIL125W, strain kgd1, active compounds read low 0.989 | locus YIR030C, strain dcg1, active compounds read low 1 | locus YJL092W, strain hpr5, active compounds read low 1.02 | locus YJL095W, strain BCK1 (second series), active compounds read low 1.02 | locus YJL095W, strain BCK1, active compounds read low 0.994 and 1.02 | locus YJL115W, strain asf1, active compounds read low 1.04 | locus YJL129C, strain trk1, active compounds read low 1.08 | locus YJL134W, strain LCB3, active compounds read low 0.997 | locus YJL154C, strain vps35, active compounds read low 1.02 | locus YJL164C, strain tpk1, active compounds read low 1.02 | locus YJL166W, strain qcr8, active compounds read low 1.04 | locus YJL168C, strain set2, active compounds read low 0.994 | locus YJL187C, strain SWE1 (second series), active compounds read low 0.972 | locus YJR043C, strain POL32, active compounds read low 1.05 | locus YJR066W, strain TOR1, active compounds read low 0.923
